Measurements taken from PubChem BioAssay (NCI).
“And” between values parts separate entries of the source, which are not always exact repeats. Identical values can stand only once. About 83,000 compounds went through this panel and 20% of them were active in at least one assay; those are over-represented in the sample as a whole.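 Results are percent growth after 48 hours of single-concentration exposure. 100 means growth as in untreated cells, lower positive values show inhibition; negative values down to -100 show cell death.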 The source made the active and inactive calls. Rule for the calls: active = growth percent below 10; inactive = the rest.

How the values were obtained:
Assay in all cases: NCI-60 one-dose screen, 48 h (100 = growth as untreated, 0 = no growth, -100 = all killed)
Conditions in all cases: 10 µM unless noted
SR leukemia = system: SR leukemia
RPMI-8226 leukemia = system: RPMI-8226 leukemia
OVCAR-8 ovarian = system: OVCAR-8 ovarian
OVCAR-5 ovarian = system: OVCAR-5 ovarian
OVCAR-4 ovarian = system: OVCAR-4 ovarian
SK-OV-3 ovarian = system: SK-OV-3 ovarian
IGROV1 ovarian = system: IGROV1 ovarian
OVCAR-3 ovarian = system: OVCAR-3 ovarian
HS 578T breast = system: HS 578T breast
NCI/ADR-RES ovarian = system: NCI/ADR-RES ovarian

Measured: growth

O=C(Nc1ccc(F)cc1)Nc1nc2ccc([N+](=O)[O-])cc2s1
active: RPMI-8226 leukemia -23.5% | SK-OV-3 ovarian -5.21% | HS 578T breast -8.39% | NCI/ADR-RES ovarian 6.37%
inactive: SR leukemia 12.9% | OVCAR-8 ovarian 11.4% | OVCAR-5 ovarian 24% | OVCAR-4 ovarian 16.4% | IGROV1 ovarian 27.1% | OVCAR-3 ovarian 22.6%

Clc1ccc(-c2nc3c4c(-c5ccccc5)c(-c5ccccc5)n(Cc5ccccc5)c4ncn3n2)cc1
active: SR leukemia 5.49% | RPMI-8226 leukemia -34.7% | SK-OV-3 ovarian -10.2% | HS 578T breast -8.15%
inactive: OVCAR-8 ovarian 11.6% | OVCAR-5 ovarian 16.6% | OVCAR-4 ovarian 16.4% | IGROV1 ovarian 16.1% | OVCAR-3 ovarian 14.7% | NCI/ADR-RES ovarian 70.9%

COc1ccc(-c2nc3ccc(-c4nnc(SCC(=O)Nc5ccc(/C(C)=N\O)cc5)o4)cc3[nH]2)cc1
active: HS 578T breast 6.55%
inactive: SR leukemia 47.9% | RPMI-8226 leukemia 36.5% | OVCAR-8 ovarian 55.4% | OVCAR-5 ovarian 113% | OVCAR-4 ovarian 83.3% | SK-OV-3 ovarian 80.1% | IGROV1 ovarian 69.6% | OVCAR-3 ovarian 63.3% | NCI/ADR-RES ovarian 108%

CN1C(=O)/C(=C/c2ccco2)S/C1=N/c1nccs1
inactive: SR leukemia 89.5% | RPMI-8226 leukemia 115% | OVCAR-8 ovarian 104% | OVCAR-5 ovarian 110% | OVCAR-4 ovarian 97.8% | SK-OV-3 ovarian 106% | IGROV1 ovarian 106% | OVCAR-3 ovarian 114% | HS 578T breast 111% | NCI/ADR-RES ovarian 101%

O=C1Nc2cc(-c3ccc(NS(=O)(=O)c4ccc(C(F)(F)F)cc4)cc3)ccc2/C1=C/c1ccc[nH]1
inactive: RPMI-8226 leukemia 26% | OVCAR-8 ovarian 57% | OVCAR-5 ovarian 45.1% | OVCAR-4 ovarian 31.5% | SK-OV-3 ovarian 57.7% | IGROV1 ovarian 61.3% | OVCAR-3 ovarian 39.8% | HS 578T breast 40.6% | NCI/ADR-RES ovarian 40.5%
active: SR leukemia 4.6%

NS(=O)(=O)c1cccc(Nc2nc(SCC(=O)c3ccc(F)cc3)nc3ccccc23)c1
active: SR leukemia 8.61% | RPMI-8226 leukemia -2.61% | OVCAR-3 ovarian 0.387% | HS 578T breast 7.8%
inactive: OVCAR-8 ovarian 16.4% | OVCAR-5 ovarian 45.1% | OVCAR-4 ovarian 15.6% | SK-OV-3 ovarian 38.3% | IGROV1 ovarian 13.9% | NCI/ADR-RES ovarian 26.7%

COC(=O)c1cc(C(=O)C(C)(C)C)n2c3ccccc3c3ccccc3c12
inactive: SR leukemia 69.7% | RPMI-8226 leukemia 70.2% | OVCAR-8 ovarian 98.6% | OVCAR-5 ovarian 98.6% | OVCAR-4 ovarian 85.9% | SK-OV-3 ovarian 109% | IGROV1 ovarian 86.2% | OVCAR-3 ovarian 110% | HS 578T breast 99.3% | NCI/ADR-RES ovarian 89.3%

O=c1[nH]c2ccccc2cc1CSc1ccccc1Nc1nccc(-c2ccc3c(c2)OCO3)n1
inactive: SR leukemia 103% | RPMI-8226 leukemia 92.2% | OVCAR-8 ovarian 46.8% | OVCAR-5 ovarian 99.5% | OVCAR-4 ovarian 25.4% | SK-OV-3 ovarian 82.7% | IGROV1 ovarian 99.2% | OVCAR-3 ovarian 83.9% | HS 578T breast 34.7% | NCI/ADR-RES ovarian 53.1%

COc1ccccc1NC(=O)N/N=C/c1c[nH]c2ccccc12
inactive: SR leukemia 14.6% | RPMI-8226 leukemia 13.5% | OVCAR-8 ovarian 19.3% | OVCAR-5 ovarian 34.4% | OVCAR-4 ovarian 61.2% | SK-OV-3 ovarian 26.2% | IGROV1 ovarian 38.7% | HS 578T breast 23.8%
active: OVCAR-3 ovarian -32.1% | NCI/ADR-RES ovarian -9.65%

O=C(c1ccc(O)cc1)C1[C@H](c2ccc(Cl)cc2)[C@@H](c2ccccc2)NC12C(=O)Nc1ccccc12 (stereo not given in full)
inactive: OVCAR-8 ovarian 12.5% | SK-OV-3 ovarian 43.7%
active: SR leukemia -47.2% | RPMI-8226 leukemia -3.39% | OVCAR-5 ovarian 9.48% | OVCAR-4 ovarian 9.88% | IGROV1 ovarian 3.49% | OVCAR-3 ovarian 6.48% | HS 578T breast -11.8% | NCI/ADR-RES ovarian -35%

CC(=O)Nc1ccc(S(=O)(=O)Nc2ccc(-c3ccc4c(c3)NC(=O)/C4=C\c3ccc[nH]3)cc2)cc1
inactive: SR leukemia 34.7% | RPMI-8226 leukemia 78.3% | OVCAR-8 ovarian 98% | OVCAR-5 ovarian 79.5% | OVCAR-4 ovarian 67.8% | SK-OV-3 ovarian 104% | IGROV1 ovarian 81.2% | OVCAR-3 ovarian 141% | HS 578T breast 98.6% | NCI/ADR-RES ovarian 107%

CCOC(=O)c1ccc(NC(=S)NC(=O)c2ccc(NC(=O)C(C)C)cc2OC)cc1
active: SR leukemia 0.956% | RPMI-8226 leukemia 0.989%
inactive: OVCAR-8 ovarian 35.1% | OVCAR-5 ovarian 90.1% | OVCAR-4 ovarian 27.2% | SK-OV-3 ovarian 100% | IGROV1 ovarian 64.5% | OVCAR-3 ovarian 57.4% | HS 578T breast 86.7% | NCI/ADR-RES ovarian 23%

O=C1CCC(N2C(=O)c3cccc(NCCCCCC(=O)N4CCN(c5ccc6nc7c(nc6c5C(F)(F)F)C(=O)c5ncccc5C7=O)CC4)c3C2=O)C(=O)N1 (stereo not given)
active: SR leukemia 8.9% | RPMI-8226 leukemia -0.232% | OVCAR-8 ovarian -53.3% | OVCAR-5 ovarian -90.5% | OVCAR-4 ovarian -83.4% | SK-OV-3 ovarian -66.9% | IGROV1 ovarian -75.4% | OVCAR-3 ovarian -50.4% | HS 578T breast -11.5%
inactive: NCI/ADR-RES ovarian 19.6%

CCc1ccccc1NC(=O)N/C(N)=N/c1nc2ccccc2s1
inactive: RPMI-8226 leukemia 15.7% | OVCAR-4 ovarian 16.7% | IGROV1 ovarian 20% | HS 578T breast 27.1%
active: SR leukemia 7.38% | OVCAR-8 ovarian -26.6% | OVCAR-5 ovarian 0.307% | SK-OV-3 ovarian 7.32% | OVCAR-3 ovarian -30.2% | NCI/ADR-RES ovarian -30.4%

FC(F)(F)c1cc2c(Cl)ncnc2n1CCN1CCOCC1
inactive: RPMI-8226 leukemia 103% | OVCAR-8 ovarian 64.7% | OVCAR-5 ovarian 98.4% | OVCAR-4 ovarian 19.7% | SK-OV-3 ovarian 101% | OVCAR-3 ovarian 38.5% | HS 578T breast 95.8% | NCI/ADR-RES ovarian 81.4%
active: SR leukemia -50.8% | IGROV1 ovarian -58.3%

Fc1ccc(N2CC(Cn3c(C(F)(F)F)cc4c(Cl)ncnc43)C2)c(F)c1
inactive: RPMI-8226 leukemia 24.2% | OVCAR-5 ovarian 107% | SK-OV-3 ovarian 100% | HS 578T breast 55.1% | NCI/ADR-RES ovarian 11.4%
active: SR leukemia -60.9% | OVCAR-8 ovarian -87.6% | OVCAR-4 ovarian -27.1% | IGROV1 ovarian -95.7% | OVCAR-3 ovarian -66.2%

O=C(CCl)Nc1ccc(C(=O)/C=C/c2cc3ccccc3nc2Cl)cc1
-36.6% (active) and 40.5% (inactive): RPMI-8226 leukemia
inactive: OVCAR-8 ovarian 14.6% and 48.6% | SK-OV-3 ovarian 70.5% and 66.7% | HS 578T breast 42.1% and 53.7%
-59.6% (active) and 54.7% (inactive): OVCAR-4 ovarian
-59.5% (active) and 42.4% (inactive): OVCAR-3 ovarian
active: NCI/ADR-RES ovarian -26.4% and 4.54%
-69.5% (active) and 25.5% (inactive): SR leukemia
-61.1% (active) and 55.9% (inactive): OVCAR-5 ovarian
-84.1% (active) and 39.2% (inactive): IGROV1 ovarian

CCCn1c(NC(=O)c2cccc(C(N)=O)c2)nc2ccc(CN3CCCCC3)cc21
inactive: SR leukemia 31.4% | RPMI-8226 leukemia 85.2% | OVCAR-8 ovarian 107% | OVCAR-5 ovarian 83.3% | OVCAR-4 ovarian 98.5% | SK-OV-3 ovarian 85.9% | IGROV1 ovarian 72.4% | OVCAR-3 ovarian 112% | HS 578T breast 111% | NCI/ADR-RES ovarian 111%

O=C1Nc2ccccc2/C1=C/C(=O)c1cc2ccccc2oc1=O
inactive: SR leukemia 56.8% | RPMI-8226 leukemia 95.9% | OVCAR-8 ovarian 109% | OVCAR-5 ovarian 112% | OVCAR-4 ovarian 104% | SK-OV-3 ovarian 91.9% | IGROV1 ovarian 98.3% | OVCAR-3 ovarian 55.9% | HS 578T breast 105% | NCI/ADR-RES ovarian 107%

c1n[nH]cc1-c1nc2ccc3[nH]ncc3c2c2c1CC1(CC2)COC1
inactive: RPMI-8226 leukemia 71.4% | OVCAR-8 ovarian 52% | OVCAR-5 ovarian 107% | OVCAR-4 ovarian 89.7% | SK-OV-3 ovarian 21.7% | IGROV1 ovarian 55.4% | OVCAR-3 ovarian 43.8% | NCI/ADR-RES ovarian 108%
active: SR leukemia 5.21% | HS 578T breast 0.359%

O=C(Nc1nc2ccc([N+](=O)[O-])cc2s1)Nc1ccccc1F
inactive: SR leukemia 15.1% | OVCAR-8 ovarian 15.1% | OVCAR-5 ovarian 15.5% | OVCAR-4 ovarian 16.6% | IGROV1 ovarian 21.7% | OVCAR-3 ovarian 24.6%
active: RPMI-8226 leukemia -19.2% | SK-OV-3 ovarian -14.2% | HS 578T breast 0.171% | NCI/ADR-RES ovarian 7.3%

COc1ccc(N=Nc2c(N)nn3c(-c4ccc(F)cc4)ccnc23)cc1
active: SR leukemia 3.18%
inactive: RPMI-8226 leukemia 95.5% | OVCAR-8 ovarian 73.1% | OVCAR-5 ovarian 80% | OVCAR-4 ovarian 26.1% | SK-OV-3 ovarian 113% | IGROV1 ovarian 99.9% | OVCAR-3 ovarian 79.6% | HS 578T breast 107% | NCI/ADR-RES ovarian 74.3%

COc1ccc(NC(=O)Nc2nc3ccc([N+](=O)[O-])cc3s2)cc1
inactive: OVCAR-8 ovarian 17.1% | OVCAR-5 ovarian 60.4% | OVCAR-4 ovarian 15.2% | SK-OV-3 ovarian 58.6% | IGROV1 ovarian 26.4% | OVCAR-3 ovarian 18%
active: SR leukemia 5.15% | RPMI-8226 leukemia -2.91% | HS 578T breast 5.84% | NCI/ADR-RES ovarian -1.49%
